About 2,000 (36%) of roughly 5,500 compounds were called active. Another 18% or so got no clear call; they are omitted. Cut-off read from the data, not from the text of the source: active = normalized growth mostly below about 0.91 (no sharp cut-off); inconclusive = no clear call, values can overlap the other calls; inactive = mostly above about 0.92. The list shows a part of the results.
Experiment: chemical genetic growth profiling, strain panel (AID 1159580);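 note: tested at 20 µM; growth read once vehicle control cultures reached saturation at 30 °C; 1 = growth at the plate median or of vehicle wells; lower values mean less growth of the strain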
Settings: S. cerevisiae deletion strains, growth OD

Measured: normalized growth

C[C@]12CC[C@@H]3c4ccc(O)cc4CC[C@H]3[C@@H]1CCC2=O
inactive: locus YAL040C, strain CLN3, hits give low values 0.996 | locus YCL061C, strain MRC1 (second series), hits give low values 1.01 | locus YDR150W, strain NUM1, hits give low values 1 | locus YDR363W, strain ESC2, hits give low values 1 | locus YER002W, strain NOP16, hits give low values 0.995 | locus YMR263W, strain SAP30, hits give low values 1 | locus YMR307W, strain GAS1, hits give low values 1 | locus YNL175C, strain NOP13, hits give low values 0.985 | locus YNL197C, strain WHI3, hits give low values 1 | locus YNL224C, strain SQS1, hits give low values 1 | locus YNL322C, strain KRE1, hits give low values 0.987 | locus YOR083W, strain WHI5 (second series), hits give low values 0.905 | locus YPL241C, strain CIN2, hits give low values 1

Reference: PubChem BioAssay AID1159580 (chemical genetic matrix, 2015)
